The results in this text go back to PubChem BioAssay (Tox21).

Assay [1] is described as follows: A CellTox Green Cytotoxicity Assay to monitor cytotoxicity in HEK293 cells - 32 hour (AID 1224881). Further: nearly all actives have a fitted effect of over 40% in size. Put shortly: (§1)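 Nonlytic real-time cytotoxicity: HEK293 + CellTox Green reagent plated, 5 h preincubation, pintool compound addition (23 nL in DMSO), 37 C for 40 h, fluorescence measured at successive time points.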
The nature of assay [2]: A CellTox Green Cytotoxicity Assay to monitor cytotoxicity in HepG2 cells - 0 hour (AID 1224882). Further: nearly all actives have a fitted effect of over 35% in size. Put shortly: (§2)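 Read-out is fluorescence of a cyanine dye excluded from live cells that stains DNA of dead HepG2 cells, with signal proportional to cytotoxicity. Plates were read at 0, 8, 16, 24, 32 and 40 h after compound addition.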
The nature of assay [3]: A CellTox Green Cytotoxicity Assay to monitor cytotoxicity in HEK293 cells - 8 hour (AID 1224884). Further: nearly all actives have a fitted effect of over 35% in size. Put shortly: as §1
The nature of assay [4]: qHTS RealTime-Glo MT Cell Viability Assay in HepG2 cells - 16 hour (AID 1224885). Further: nearly all actives have a fitted effect of over 50% in size. In outline: (§3)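 HepG2 cells (600/well) were dispensed with RealTime-Glo reagents, incubated 5 h at 37 °C, then treated with compounds in DMSO for up to 40 h. Nonlytic NanoLuc luminescence reflecting viable cells was read at each stated time point.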
In general terms: In qHTS, concentration-response curves come from the screen itself.

Assay [5] in a line: qHTS RealTime-Glo MT Cell Viability Assay in HEK293 cells - 24 hour (AID 1224886). Further: nearly all actives have a fitted effect of over 50% in size. Further: potency means the concentration at half of the fitted maximal effect. Put shortly:
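HEK293 cells seeded with NanoLuc/prosubstrate reagent, rested 5 h at 37 C, then dosed and kept at 37 C up to 40 h. Nonlytic real-time luminescence from viable cells read at 0, 8, 16, 24, 32 and 40 h.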

Assay [6] can be described thus: qHTS RealTime-Glo MT Cell Viability Assay in HEK293 cells - 8 hour (AID 1224887). Further: top concentration of the series differs between compounds; nearly all actives have a fitted effect of over 50% in size. In outline:
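Cells were seeded together with NanoLuc luciferase and a prosubstrate that viable cells reduce to a luciferase substrate. After a 5 h incubation at 37 C/5% CO2, compounds were added and luminescence was measured repeatedly during 40 h of treatment.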

The nature of assay [7]: A CellTox Green Cytotoxicity Assay to monitor cytotoxicity in HEK293 cells - 16 hour (AID 1224888). Further: nearly all actives have a fitted effect of over 35% in size. In outline:
as §1

Assay [8] can be described thus: qHTS RealTime-Glo MT Cell Viability Assay in HepG2 cells - 0 hour (AID 1224889). Further: nearly all actives have a fitted effect of over 50% in size. Put shortly: as §3
The nature of assay [9]: A CellTox Green Cytotoxicity Assay to monitor cytotoxicity in HepG2 cells - 8 hour (AID 1224890). Further: nearly all actives have a fitted effect of over 45% in size. Put shortly: as §2
Assay [10] can be described thus: qHTS assay to identify small molecule antagonists of the estrogen receptor alpha (ER-alpha) signaling pathway using the BG1 cell line in the presence of 0.1 nM 17-beta-estradiol - cell viability counter screen (AID 1259241). Further: nearly all actives have a fitted effect of over 40% in size. Further: potency means the concentration at half of the fitted maximal effect. Put shortly: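 In this screen, hormone-deprived VM7Luc4E2 cells were seeded at 4,000 per well, dosed with compound and 0.1 nM estradiol final, and incubated 22 hr at 37C and 5% CO2; fluorogenic live-cell protease signal reported viability.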

In assay [11] the target is Estrogen receptor (Homo sapiens) (UniProt P03372). As to the kind of experiment: qHTS assay to identify small molecule antagonists of the estrogen receptor alpha (ER-alpha) signaling pathway using the BG1 cell line in the presence of 0.1 nM 17-beta-estradiol (AID 1259244). Further: nearly all actives have a fitted effect of over 50% in size. Further: potency means the concentration at half of the fitted maximal effect. Put shortly:
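Cells: VM7Luc4E2, endogenous ER-alpha, 4x ERE-luc stable. Pre-culture 5 d, phenol red-free, charcoal-stripped FBS. Plated 24 h, compound + E2 0.1 nM final, 22 h 37C/5% CO2. Readout ONE-Glo luminescence.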

Assay [12] in a line: qHTS assay to identify small molecule HDAC inhibitors (AID 1259364). Further: nearly all actives have a fitted effect of over 45% in size. Further: potency means the concentration at half of the fitted maximal effect. In outline:
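Luminescence from a cell-permeant luminogenic class I/II HDAC substrate reports endogenous deacetylase activity in intact HCT-116 cells treated with compounds for 2 h.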

Assay [13] is described as follows: qHTS assay to identify small molecule HDAC inhibitors - cell viability counter screen (AID 1259365). In outline: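 Measured quantity is CellTiter-Glo luminescence from wild-type HCT-116 cells after compound incubation of 2hr at 37C, 5% CO2; reagent developed 30min at room temperature.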
Assay [14] in a line: qHTS assay to identify small molecule agonists of the sonic hedgehog signaling (Shh) pathway - cell viability counter screen (AID 1259366). Further: nearly all actives have a fitted effect of over 50% in size. Further: potency means the concentration at half of the fitted maximal effect. Put shortly: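 In quantitative high-throughput format, 3T3 Gli1-Luc cells were exposed to compounds for 24hr and multiplexed for viability using CellTiter-Fluor, incubated 1hr at 37C before the fluorescence read.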
Assay [15] in a line: qHTS assay to identify small molecule antagonists of the sonic hedgehog signaling (Shh) pathway - cell viability counter screen (AID 1259367). Further: nearly all actives have a fitted effect of over 55% in size. Further: potency means the concentration at half of the fitted maximal effect. In outline: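 Cells: 3T3 Gli1-Luc, 2,000/well, 4 hr pre-incubation. Compounds in DMSO, then conditioned medium. Incubation 24 hr, 37C, 5% CO2. CellTiter-Fluor at 23 hr, 1 hr, fluorescence.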
The nature of assay [16]: qHTS assay to identify small molecule agonists of the sonic hedgehog signaling (Shh) pathway (AID 1259368; calls by dose curve;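 further: NIH/3T3-derived 3T3Gli1-Luc cells carrying a stable Gli1-driven firefly luciferase reporter; series mostly up to about 92 µM; nearly all actives have a fitted effect of over 15% in size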). In outline: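 3T3Gli1-Luc (NIH/3T3 clone, stable Gli1-Luc); 4 hr pre-incubation, then cpd in DMSO 24 hr, 37 C/5% CO2; luciferase reagent 30 min RT; luminescence.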
Assay [17] can be described thus: qHTS assay to identify small molecule antagonists of the sonic hedgehog signaling (Shh) pathway (AID 1259369; calls by dose curve; further: nearly all actives have a fitted effect of over 45% in size; further: potency means the concentration at half of the fitted maximal effect). In outline:
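3T3Gli1-Luc, conditioned-medium-stimulated, 24hr cpd, 37C/5% CO2; Gli1-driven firefly Luc luminescence after 30min RT with luciferase reagent. Cells plated 4hr before cpd.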

Assay [18] can be described thus: qHTS assay to identify small molecule phospholipidosis (PLD) inducers (AID 1259344; active means well fitted curve in the direction sought with a large enough effect; an effect the other way counts as inactive or inconclusive). In outline:
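Phospholipidosis is scored by imaging LipidTOX-stained pits in HepG2 cells exposed to compound for 24 h at 37 C; pit counts and integrated intensities per well and per cell serve as outputs.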

Assay [19] in a line: A CellTox Green Cytotoxicity Assay to monitor cytotoxicity in HepG2 cells - 32 hour (AID 1224883). Further: nearly all actives have a fitted effect of over 50% in size. In outline:
as §2

The nature of assay [20]: qHTS assay to identify small molecule antagonists of the androgen receptor (AR) signaling pathway using the MDA cell line in the presence of 0.5 nM R1881 - cell viability counter screen (AID 1259242). Further: nearly all actives have a fitted effect of over 45% in size. In outline: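 Counter screen for cytotoxicity run in the same wells as the AR antagonist reporter screen: MDA-kb2 cells were treated 16 hr with test compounds and 0.5 nM R1881, then live-cell protease activity was measured by fluorescence.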

Structures are written as SMILES. Where “and” joins values, the source holds several entries; their conditions need not be identical. Equal entries are not always repeated. Inconclusive results are not listed. Some compounds were tested as several samples or in several runs, with calls that do not always agree. Calls of active or inactive are those of the source. Unless noted, the call rests on the fitted dose curve; in most records, active means well fitted curve in the direction sought with a large enough effect in the repeat runs; inconclusive means weak or mixed curves; inactive means no such curve, though single readings can be large; an effect the other way counts as inactive or inconclusive.

Estrogen receptor (Homo sapiens), sequence (P03372 whole entry, looked up): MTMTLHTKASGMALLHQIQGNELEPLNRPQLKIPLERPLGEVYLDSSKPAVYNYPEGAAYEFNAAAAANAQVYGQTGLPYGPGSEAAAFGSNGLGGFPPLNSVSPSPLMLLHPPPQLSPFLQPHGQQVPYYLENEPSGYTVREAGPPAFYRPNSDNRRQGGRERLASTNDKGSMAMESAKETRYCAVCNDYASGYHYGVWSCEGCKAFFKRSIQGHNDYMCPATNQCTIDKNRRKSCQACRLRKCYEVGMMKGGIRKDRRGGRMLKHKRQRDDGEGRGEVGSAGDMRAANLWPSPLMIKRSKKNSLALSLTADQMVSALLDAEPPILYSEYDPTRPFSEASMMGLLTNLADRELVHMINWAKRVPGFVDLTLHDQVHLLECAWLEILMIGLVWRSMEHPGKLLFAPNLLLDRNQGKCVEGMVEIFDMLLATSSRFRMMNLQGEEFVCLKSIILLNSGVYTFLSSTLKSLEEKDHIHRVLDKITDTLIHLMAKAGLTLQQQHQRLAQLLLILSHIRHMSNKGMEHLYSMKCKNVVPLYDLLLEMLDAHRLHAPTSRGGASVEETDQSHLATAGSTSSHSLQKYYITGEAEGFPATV

Consider `CCCCCCCCCCCOC(=O)c1ccccc1C(=O)OCCCCCCCCCCC`, for which the Potency entry in assay [1], in [2], in assay [3], in assay [4], in assay [5] and in assay [6] was “inactive” throughout. The Potency entry in [7], in [8], in assay [9], in assay [10], in [11] and in assay [12] was “inactive” in each case. Further, the Potency entry in assay [14], in assay [15], in assay [16] and in [17] was “inactive” in each case. Moreover, in assay [13], the call was inactive.
`CCCCCCCCC(=O)NCc1ccc(O)c(OC)c1`: the Potency result in assay [1], in [2], in assay [3], in assay [4], in [5] and in [7] was “inactive” throughout. Also, the Potency entry in [8], in assay [9], in [10], in assay [11], in assay [14] and in assay [15] was “inactive” in each case. Moreover, the Potency entry in assay [16] was “inactive”. Moreover, the call in assay [18] and in assay [13] was inactive. For the same compound, the Potency in assay [17] was 12.2 µM (active) and inactive.
`c1ccc(N=Nc2ccccc2)cc1`: the Potency entry in assay [2], in assay [19], in assay [3], in assay [4], in assay [5] and in assay [6] was “inactive” throughout. Further, the Potency entry in [7], in [8], in assay [9], in assay [10], in assay [20] and in [14] was “inactive” in each case. In addition, the Potency entry in assay [15], in [16] and in assay [17] was “inactive” throughout. Besides, the Potency in assay [12] is 30.6 µM (active). Further, the result in [13] was inactive.
Consider `O=[N+]([O-])c1ccc(O)c([N+](=O)[O-])c1`, for which the Potency entry in [2], in assay [3], in assay [4], in [5], in assay [6] and in assay [7] was “inactive” throughout. Besides, the Potency entry in assay [8], in assay [9] and in [16] was “inactive” each time. In addition, the Potency in assay [10] is 30.8 µM (active) and 27.3 µM (active); in assay [11] it was 48.8 µM (active) and 48.6 µM (active); in [15], 48.8 µM (active); in [17] it was 30.8 µM (active) and 30.6 µM (active). In assay [13], the outcome was inactive.
With `CCOCN(C(=O)CCl)c1c(C)cccc1CC`, the Potency result in assay [1], in assay [2], in assay [3], in assay [4], in [5] and in assay [6] was “inactive” in each case. In addition, the Potency entry in assay [7], in assay [8], in [9], in assay [10] and in assay [16] was “inactive” throughout. Further, the Potency in assay [11] is 45.9 µM (active) and 48.6 µM (active); in [14] it was 57.7 µM (active) and 30.6 µM (active); in assay [15], 54.5 µM (active); in assay [17], 18.3 µM (active) and 19.3 µM (active). The outcome in assay [13] was inactive.
As to `Nc1ccc(-c2ccccc2)cc1`, the Potency result in assay [1], in assay [2], in [3], in assay [4], in [6] and in [7] was “inactive” in each case. Moreover, the Potency entry in assay [8], in [9], in [10], in assay [20], in [11] and in [14] was “inactive” each time. In addition, the Potency entry in [15] and in [16] was “inactive” in each case. Further, the Potency in [5] was 7.11 µM (active) and inactive; in [17], 17.7 µM (active) and inactive. Also, in assay [13], the outcome was inactive.
As to `C=CCc1ccc(OC)cc1`, the Potency result in assay [1], in assay [2], in assay [3], in [4], in assay [5] and in assay [6] was “inactive” in each case. The Potency result in assay [7], in assay [8], in assay [9], in [10], in assay [20] and in assay [14] was “inactive” throughout. The Potency result in [15], in assay [16] and in [17] was “inactive” in each case. The result in [13] was inactive.
